# According to the supplement of paper PMC6555819:
# Assays:
# Assay in all cases: PBM binding z-score (relative to random genomic background probes); higher = stronger binding; sequences stand for … in GC…GCGATTGACAGCGTAGAATGAAGG
# [1] = test system: PPARg:RXRa DBDmut IVT, anti-RXR (DBD mutation: RXRa K156A/R161A, NR concentration 270 nM, RXRa partner concentration 90 nM)
# Procedure, shortened: (§1)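 For binding z-scores, the reference was random background probes on custom Agilent 4×180K protein-binding microarrays. These arrays were incubated 1 h with ligand-free nuclear receptor dimers in PBS pH 7.4, 2% milk, 0.02% Triton X-100, 1 mM DTT, 0.2 mg/mL BSA and 0.4 mg/ml salmon testes DNA. Fluorescence was scanned after antibody detection of each partner (one per run) and regression-normalized.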
# [2] = test system: PPARg:RXRa IVT, anti-PPARg (NR concentration 270 nM, RXRa partner concentration 90 nM)
# Procedure, shortened: as §1
# [3] = test system: PPARg DBDmut:RXRa IVT, anti-PPARg (DBD mutation: PPARg1 K132A/R137A, NR concentration 270 nM, RXRa partner concentration 90 nM)
# Procedure, shortened: as §1
# [4] = test system: PPARg DBDmut IVT, anti-PPARg (DBD mutation: PPARg1 K132A/R137A, NR concentration 270 nM)
# Procedure, shortened: as §1
# [5] = test system: PPARg homodimer (NR concentration 180 nM)
# Procedure, shortened: as §1
# [6] = test system: PXR:RXRa (NR concentration 270 nM, RXRa partner concentration 90 nM)
# Procedure, shortened: as §1
# [7] = test system: PXR homodimer (NR concentration 270 nM)
# Procedure, shortened: as §1
# [8] = test system: RARa:RXR (NR concentration 270 nM, RXRa partner concentration 90 nM)
# Procedure, shortened: as §1
# [9] = test system: RARa homodimer (NR concentration 270 nM)
# Procedure, shortened: as §1
# [10] = test system: RARb:RXRa (NR concentration 270 nM, RXRa partner concentration 90 nM)
# Procedure, shortened: as §1
# [11] = test system: RARb homodimer (NR concentration 270 nM)
# Procedure, shortened: as §1
# [12] = test system: RARg:RXRa (NR concentration 270 nM, RXRa partner concentration 90 nM)
# Procedure, shortened: as §1
# [13] = test system: RARg homodimer (NR concentration 270 nM)
# Procedure, shortened: as §1
# [14] = test system: RXRa DBDmut IVT, anti-RXR (DBD mutation: RXRa K156A/R161A, NR concentration 90 nM)
# Procedure, shortened: as §1
# [15] = test system: RXRa homodimer (NR concentration 180 nM)
# Procedure, shortened: as §1
# [16] = test system: THRa:RXRa (NR concentration 90 nM, RXRa partner concentration 90 nM)
# Procedure, shortened: as §1
# [17] = test system: THRa homodimer (NR concentration 90 nM)
# Procedure, shortened: as §1
# [18] = test system: VDR:RXRa (NR concentration 270 nM, RXRa partner concentration 90 nM)
# Procedure, shortened: as §1
# [19] = test system: VDR homodimer (NR concentration 270 nM)
# Procedure, shortened: as §1
Sequence,PBM binding z-score [1],PBM binding z-score [2],PBM binding z-score [3],PBM binding z-score [4],PBM binding z-score [5],PBM binding z-score [6],PBM binding z-score [7],PBM binding z-score [8],PBM binding z-score [9],PBM binding z-score [10],PBM binding z-score [11],PBM binding z-score [12],PBM binding z-score [13],PBM binding z-score [14],PBM binding z-score [15],PBM binding z-score [16],PBM binding z-score [17],PBM binding z-score [18],PBM binding z-score [19]
CAGCCTAGGTCAGGGCCAGTACAGGAGGAACGTT,1.35,1.58,-0.899,-1.34,0.93,0.659,-0.209,1.03,-0.614,3.42,2.81,3.02,3.74,-0.352,1.45,2.02,0.539,0.635,-0.209
AGAACAAGGGCAATGAGTTGATAGCACGGGTGGC,2.52,1.75,0.287,-0.527,0.058,0.978,4.14,0.000148,-0.325,2.2,0.907,1.1,1.4,1.14,0.654,0.418,-0.2,4.7,2.73
GCAGCCAGGTGAAACGCAGGTAACTCAGGGTGGC,1.32,1,-1.26,-1.53,-1.44,-0.698,-1.29,0.121,-2.03,0.362,-0.292,0.262,-0.109,-0.94,0.157,1.68,-0.396,-0.929,-0.939
TCTTGTATATCAAAGGTTAAGAAAGCCGAAGCCT,1.87,2.65,0.898,0.823,1.29,1.93,0.544,2.96,0.898,2.22,1.82,1.98,1.32,0.935,2.92,1.58,0.181,1.91,0.26
ACTAGCAGTCCAAGGGTCACTCAAGATTAGTCCG,-0.304,1.77,0.198,-0.0845,1.69,3.03,0.168,3.39,-0.132,3.35,3.7,3.72,3.27,0.612,3.58,2.61,0.466,2.86,1.15
AGTCAAAGCTCATCTAGGTAACGTAAGATATGCT,0.59,1.71,0.357,0.493,-0.497,-0.42,-0.351,-0.0294,-0.0154,-0.0836,-0.617,0.0208,0.207,-0.43,0.198,0.467,-0.333,-0.215,-0.256
ACTTACGGGTCAACGAGGTTTTAGCACGCGTATA,3.23,3.96,0.283,0.441,2.07,4.02,-0.016,4.35,0.666,4.07,3.37,5.26,4.9,2.16,5.5,3.46,0.678,6.69,1.84
ATCTCTAGGTAAAGGTAGTTCAGTGAATGCAAAT,2.73,2.3,0.954,1.19,1.25,1.15,0.822,0.523,1.7,0.628,0.964,0.44,0.605,0.345,0.164,1.21,0.679,1.12,1.12
TCATATAGGTAATTCAGGTGAAAGTCGGCATCTA,4.31,3.55,1.64,1.6,1.41,0.703,0.443,1.34,1.6,0.546,0.654,0.323,0.241,1.73,0.923,2.52,1.8,1.11,0.399
CCTAGCAGGCCAATCTCGGTCACTCAAGGCTTGA,1.96,1.29,-0.633,-1.57,0.0271,-0.17,-0.412,0.0359,-0.713,1.34,1.46,0.504,1.24,0.398,-0.123,1.92,-0.183,-0.37,-0.29
TCTGCTAGATCAGTTGGTCAGCTAACGAGCTGCC,0.357,-0.283,-0.43,-0.675,-2.6,-0.872,-1.07,-0.915,-1.97,-0.199,-0.799,-0.667,-0.644,-0.256,-0.419,-1.77,-1.48,-0.706,-1.49
GCGACTGGGGCATCAGCGGGTTACCATAACTTAA,3.43,2.86,-0.728,-1.07,0.437,-0.0944,-0.517,0.346,-0.439,0.729,0.625,0.738,0.196,-0.276,0.347,0.628,-0.267,-0.262,-0.158
TAGCCTAGGTCATGGGCCAGTAAACCACGCGAAC,1.71,3.46,0.0624,0.0351,1.25,1.83,-0.321,2.72,-0.171,3.98,2.99,4.38,5.19,0.473,3.77,3.25,1.12,2.07,0.514
ATCTCTAGGTAACAAGTTCAGTAAAAGAGAGGAC,3.06,3.22,1.24,1.1,1.34,1.67,1.66,1.57,1.54,1.78,2.18,1.21,1.6,1.08,1.1,1.85,1.12,1.96,2.15
CAAACTAGGTAACCGGAAGGTCAAAGTCCGCATG,6.68,6.36,1.05,1.34,3.53,3.95,1.57,4.88,1.78,3.35,4.17,4.35,3.57,0.531,3.79,3.26,1.44,3.35,2.22
CCTACTGGGCCAAAAAGGTGATTGATGCCGATAA,2.58,2.98,-0.0281,-0.242,0.459,-0.0996,-0.324,-0.0994,-0.0492,0.271,0.483,0.0442,0.047,-0.635,-0.0112,0.0456,-0.353,-0.0906,-0.114
TAGCCTAGGTGATGGGCCAGTATACCACGCGAAC,-0.692,0.25,-0.775,-0.847,-0.49,-0.714,-0.807,-0.895,-1.38,-0.281,-0.0783,-0.276,-0.196,-1.47,-0.236,-0.153,-0.23,-0.726,-0.76
ATTGAAAGGTCGAGGTGAGTATAGAGAAAGGGAA,0.763,2.77,1.27,1.65,2.49,2.7,0.738,3.64,1.83,4.28,3.09,4.26,4.24,1.13,4.51,3.18,1.04,2.87,1.18
ATATGTAGGTTACATCCGGGTCATTAAGGCTATG,7.73,7.28,1.96,2.14,1.78,3.52,4.13,3.18,0.456,2.36,3.03,3.68,2.19,1.31,3.15,3.75,2.8,4.54,2.89
ACAGACAGGTGATTAAGGTAACTCAGGCTATCAT,0.239,0.557,0.291,-0.545,0.126,0.164,0.294,1.23,0.587,0.35,0.49,0.29,0.554,0.282,0.366,2.77,1.93,0.713,0.0908
AGAACGAGGGCAAGGAGTTGATAGCACGGGTGGC,2.54,2.09,1.19,-0.462,0.0784,0.742,1.54,0.14,-0.0474,2.15,0.992,1.21,1.49,1.12,0.867,0.885,-0.277,3.32,1.93
AATAGAGGGTCATCGTAGGCCAGAGTACGCACAG,3.35,4.01,0.835,0.46,2.99,4.34,0.066,4.67,1.33,4.25,3.48,5.35,5.12,2.46,5.77,4.26,0.0486,4.64,2.55
AATACCGGGTCATCGTAGGCCAGAGTACGCACAG,2.9,4.61,2.58,2.08,2.01,4.56,0.459,4.53,0.886,3.67,3.19,4.84,4.28,2.45,5.06,4.59,1.69,4.42,3.06
AGAATGAGGTTATACCTAGATCAGGGAAGAAAGT,2.11,2.02,1.05,0.686,0.0294,0.87,0.227,1.44,-0.0854,1.19,0.483,1.75,1.14,1.51,2.12,2.05,0.418,1.11,0.345
TCGAGTGGGTTAGGGGCATTCAGAATGGCGTCGA,1.25,0.919,-0.337,-0.345,0.908,1.04,0.501,0.739,0.24,0.943,1.21,0.178,-0.204,0.231,0.603,1.23,0.84,1.04,1.54
CCTCGGGGGACAACAGGAGGTCAGAGCTGCCAGA,0.622,1.99,0.461,0.197,1.34,2.74,0.253,2.8,0.259,3.16,3.75,4.66,4.32,0.347,2.89,3.22,1.07,2.71,1.19
ATAAGTAGGTTATCGGGTCATTCAGTTTGCGCAT,7.58,7.8,5.22,5.33,3.5,3.91,7.66,3.84,2.2,2.61,3.12,3.44,2.43,1.57,3.55,3.29,2.93,5.16,4.49
ACTAGCAGGCCAAGTTTGGGTGACTCAAACAAAG,0.661,0.765,-1.13,-1.09,-0.815,-0.475,-0.715,-0.198,-0.374,0.418,0.251,0.0882,-0.216,-0.308,-0.222,0.796,-0.161,-0.388,-0.571
CCATACGGGTCACTGACAGGTTATAGCATTTGGA,2.31,3.21,0.442,0.0659,2.58,3.55,0.194,4.58,1.68,3.81,3.06,5.82,4.78,1.24,5.32,2.84,-0.0458,3.74,1.3
AGAATGAGGTTATACGTAGATCAGGGTAGAAAGT,4.24,2.33,1.07,0.356,1.01,1.35,0.929,1.86,0.591,1.59,1.33,1.82,1.34,1.81,2.24,2.42,0.874,1.49,1.21
